PubChem BioAssay AID588850 (Sanford-Burnham Center for Chemical Genomics, 2011)
Where “and” joins values, the source holds several entries; their conditions need not be identical. Equal values may be shown once. Hit rate of the full screen: of about 360,000 compounds, about 3,100 (0.86%) were called active.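 The calls were made as follows: active = at least 50% inhibition at 5 µM, scaled per plate between neutral and stimulator controls; inactive = the rest.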 The list comes from a sample in which actives are over-represented; it also holds similar structures and randomly drawn compounds.

Test: NF-kB reporter blockers in CF airway cells – cell-based, GFP fluorescence, uHTS, primary screen (AID 588850);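 also: PAF is a Pseudomonas aeruginosa culture filtrate used as stimulus; plate controls were PAF-stimulated DMSO wells for no effect and unstimulated DMSO wells for full effect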
Details: KKLEB NF-kB-GFP reporter, PAF-induced, GFP fluorescence overnight; at 5 µM; stronger effect = higher value

inhibition, active:
N#Cc1cccc(NC(=O)COC(=O)c2ccccc2C(=O)c2ccc(Cl)c([N+](=O)[O-])c2)c1 86.9%
Cc1ccc(/C=N/NC(=O)COc2ccccc2-c2ccccc2)cc1 51.1%
COc1ccc2[nH]c(=O)c(CN(Cc3cccnc3)S(=O)(=O)c3ccccc3F)cc2c1 82.1%
COc1ccc(C(CCN(Cc2ccc(OC)c(OC)c2)C(=O)CCl)c2ccccc2)cc1 (stereo not given) 82.6%
CC(=O)Oc1c(C(=O)c2nnc(C)o2)c(=O)n(Cc2ccccc2)c2ccccc12 50.9%
Cc1nn(-c2ccccc2)c(Cl)c1/C=N/NC(=O)c1nn(C)cc1[N+](=O)[O-] 52%
OCCCNc1nccc(-c2cc(Nc3cccc(Cl)c3)ncn2)n1 84.5%
O=c1[nH]c(=S)[nH]c(O)c1/C=C1\C=Nc2ccccc21 69.3%
S=C(NN=Cc1ccccn1)Nc1ccccn1 73.7%
CCOC(=O)C(=Cc1ccccc1)C(=O)c1ccccc1 66.7%
O=C1C=C(NS(=O)(=O)c2ccccc2)C(=O)c2ccccc21 72%
NC(=O)c1sc2nc3c(c(-c4ccccc4)c2c1N)CCC3 78.3%
Cc1cccc(NC(=O)c2ccc([N+](=O)[O-])o2)c1 59.4%
O=[N+]([O-])c1cc(S(=O)(=O)Nc2cccc(Cl)c2)ccc1N=Nc1c(O)[nH]c2ccccc12 80%
COc1ccccc1N1CCN(C(=O)c2cc(=O)c3cc(C)cc(C)c3o2)CC1 51%
COc1ccccc1-n1nnnc1S(=O)(=O)Cc1ccc(Cl)cc1 85.9%
O=C(NNC(=O)c1ccccc1O)c1ccccc1O 61.7%
O=C(NNc1ccccc1Cl)C(O)(c1cccc(C(F)(F)F)c1)c1cccc(C(F)(F)F)c1 55.6%
COC(=O)C1=C(C)NC2=C(C(=O)c3ccccc32)C1c1ccc(-c2ccc(C(=O)O)cc2)o1 (stereo not given) 76.6%

inhibition, inactive:
Cc1[nH]c2ccccc2c1SCC(=O)Nc1nccs1 1%
Cc1ccc(-n2ncc3c2CC(C)(C)CC3NC(=O)Cc2c(C)noc2C)cc1 (stereo not given) 28.3%
CC(C)C(C)(C#N)NC(=O)CSc1nc2scc(-c3ccccc3)c2c(=O)[nH]1 (stereo not given) 9%
CCCn1nc(C(=O)NNC(=O)CSCC(=O)Nc2cc(C)on2)c2ccccc2c1=O 16.2%
Cc1noc(C)c1S(=O)(=O)Nc1cc(C(F)(F)F)ccc1N1CCOCC1 2.4%
Cn1cc(C2OC(=O)c3ccccc32)c2ccccc21 (stereo not given) 41.4%
COCc1c(C(=O)OCc2c(C)noc2C)oc2ccccc12 -11.5%
COc1ccc(CN2CC[C@H]3C=CC[C@@H](C(=O)N4CCOCC4)[C@H]3C2=O)cc1OC -24.1%
COc1ccc(N(CC(=O)N/N=C/c2cccc3c2OCCO3)S(=O)(=O)c2ccc(NC(C)=O)cc2)cc1 -5.5%
O=C(Nc1cc(S(=O)(=O)N2CCCCC2)ccc1Cl)C1COc2ccccc2O1 (stereo not given) 24.5%
Cc1cccc(C)c1NC(=O)C(Cl)C(=O)c1ccccc1 (stereo not given) -23.4%
Cc1nn2c(c1-c1ccccc1)N=C(c1ccco1)CC2c1ccccc1 (stereo not given) -5.8%
CC(=O)c1ccc(NC(=O)C(C)N(C)CC(=O)Nc2ccccc2Cl)cc1 (stereo not given) 2.6%
Cc1cc(=O)oc2c3c(cc(OCC(=O)NCC(O)c4ccccc4)c12)OC(C)(C)CC3 (stereo not given) -24.9%
O=C(Nc1ccc(S(=O)(=O)N2CCCCCC2)cc1)c1c(F)cccc1F -20.3%
CC(Oc1ccc2c(-c3ccccc3)cc(=O)oc2c1)C(=O)NC(Cc1c[nH]c2ccccc12)C(=O)O (stereo not given) -11.2%
Cc1ccc(Cc2c(-c3ccccc3)nc3ccc(Cl)cn23)cc1 20.8%
Cc1ccc(N(CCC(=O)O)S(=O)(=O)c2cccc(C(F)(F)F)c2)cc1 11%
CCOc1c(Nc2cccc(Cl)c2)c(=O)c1=O -0.1%
CCCCCn1c(=O)c(C(=O)OCC)c(Cl)c2ccccc21 9.9%
CCN(C(=O)CSc1nnnn1-c1ccccc1OC)C1CCS(=O)(=O)C1 (stereo not given) 6%
Cc1cccc(-n2nc3c(c2NC(=O)c2cc4ccccc4o2)CS(=O)(=O)C3)c1 4.3%
COc1ccc(NC(=O)C2C3CCC(O3)C2C(=O)O)cc1OC (stereo not given) -25.3%
CCOC(=O)N1CCC(Nc2c(NCCCN3CCN(c4ccc(OC)cc4)CC3)c(=O)c2=O)CC1 -6.5%
O=C(NCc1ccc(F)cc1)c1cc(C2CCCCN2C(=O)c2ccccn2)on1 (stereo not given) 4.9%
COc1cc(/C=C/C(=O)O)cc(S(=O)(=O)Nc2ccccc2C(=O)NCCc2ccccc2)c1OC -10.9%
COc1ccccc1N1CCN(C(=O)c2ccc(NC3=NC4CS(=O)(=O)CC4S3)cc2)CC1 (stereo not given) -7.3%
C#C[C@]1(O)CC[C@H]2[C@@H]3CCC4=CC(=O)CC[C@@H]4[C@H]3CC[C@@]21CC 3.1% and 6.1%
CC(C)C(=O)Nc1c2c(nn1-c1ccccc1)CSC2 7%
O=c1c(/C=N/O)coc2ccc(Cl)cc12 0.9%
CCOC(=O)CSc1nnc(CNC(=O)Cc2ccccc2)n1-c1ccccc1OC 1.5%
Cc1nnc(NC(=O)Cn2c(=O)sc3ccccc32)s1 -6.1%
CC1(C)O[C@@H]2[C@H](O1)[C@@H](CO)O[C@H]2n1c(N2CCCCC2)nc2c(N)ncnc21 7.1%
COc1cccc(NC(=O)COC(=O)c2ccc3ccccc3n2)c1 3.6%
CCOc1ccc(CCN2C(=S)N([C@@H](CC(C)C)CN3CCC[C@@H]3CN3C(=S)NC[C@@H]3Cc3ccc(O)cc3)C[C@@H]2CC(C)C)cc1 13.3%
COCOCCn1cc(CN2CCS(=O)(=O)N(Cc3ccc(-c4ccc(OC)cc4)cc3)C(CC(C)C)C2=O)nn1 (stereo not given) -5%
COc1cccc(OC)c1C(=O)Nc1ccc(Cc2ccncc2)cc1 -1.5%
COc1ccc(C(N)c2csc(NC(=O)Nc3cccc(C(F)(F)F)c3)n2)cc1 (stereo not given) 24.7%
O=C1CCC(C(=O)N2CCN(c3ccccc3Cl)CC2)CN1CC1CCCCC1 (stereo not given) 25%
CC(C)(C)OC(=O)NCCCCCC(=O)N/N=C/c1coc2ccccc2c1=O 4.1%
Cc1ccc(S(=O)(=O)N/N=C(\c2ccccc2)C2CC2)cc1 14.8%
COc1cc(C(C(=O)NC2CCCC2)N(Cc2ccccc2)C(=O)c2snc(C(N)=O)c2N)ccc1O (stereo not given) -3.3%
CCOC(=O)c1ccc(S(=O)(=O)N(CCO)Cc2cc3cc(OC)c(OC)cc3[nH]c2=O)cc1 -25.3%
CCc1ccc(NC(=O)Nc2ccncc2)cc1 16.4%
Cc1ccc(S(=O)(=O)NNC(=O)/C=C/c2cccc(F)c2)cc1 -21.5%
NS(=O)(=O)c1ccc(N=Cc2ccc(Br)s2)cc1 2.4%
O=C(c1c(F)cccc1F)N1CCN(c2ncc(Br)cn2)CC1 -1.3%
Cc1ccc(C(=O)OCC(=O)NCc2cc(C)c(O)c(C)c2)cc1S(=O)(=O)N1CCCCC1 -0.3%
NC(=O)c1ncn([C@@H]2O[C@H](CNCc3cnc(N4CCOCC4)s3)[C@@H](O)[C@H]2O)n1 -11.1%
CC(=NNC(N)=O)C1CC2CCC1CC2 (stereo not given) 0.5%
O=C(CCCCCCCC(=O)N1CCCCC1)N1CCCCC1 -8.3%
CNC[C@H]1Oc2c(NC(=O)C3CCCCC3)cccc2C(=O)N([C@H](C)CO)C[C@@H]1C 12.4%
CC(C)CCNC(=O)c1[nH]c(C(F)(F)F)nc1-c1ccccc1 -2.1%
Cc1cccc(NC(=O)CSc2nnc(CCCCCNC(=O)OC(C)(C)C)o2)c1C -6.7%
CCN(CC(=O)Nc1cc(Cl)ccc1C)C(=O)CSCc1ccc(C)cc1 -25.2%
O=C(NCC(=O)N1CCN(c2ccccc2F)CC1)c1cccs1 -14.2%
CCOC(=O)C1=C(CC)Nc2ccccc2N=C1N -14.1%
CCOC(=O)c1c(C)oc2cc(Sc3ccccc3)c(O)c(O)c12 6.5%
C/C(=N/NC(=O)C1COc2ccccc2O1)c1ccco1 (stereo not given) 17.3%
COc1cccc(Cn2cc(/C=N/NC(=O)c3cc(O)cc(O)c3)c3ccccc32)c1 1.7%
CC(=O)c1c(OCC(=O)N(C)C2CCCCC2)ccc2c(C)cc(=O)oc12 -24.1%
CCOC(=O)C1=CC[C@@H](c2ccccc2)N(S(=O)(=O)c2ccc(C)cc2)[C@H]1c1ccc(CC)cc1 11.8%
COC(=O)C1=C(C)NC(=O)/C1=C/c1ccc(CNS(=O)(=O)c2ccc(C)cc2)o1 -6.4%
Nc1[nH][nH]c(=O)c1N=Nc1ccc2c(c1)OCO2 -6.6%
CC[N+]1(CC)CC2=Cc3ccccc3CC2C1 (stereo not given) -4%
C=CCOc1ccccc1CNn1c(C)n[nH]c1=S 5.7%
Cc1cc(NCc2cccnc2)no1 -9.7%
CCOc1ccc2[nH]c(=O)c(CN(CCCO)S(=O)(=O)c3ccc(F)cc3)cc2c1 2.3%
O=C(CNC(=O)c1ccccc1)NCC(=O)OCc1ccc(Cl)cc1 -4.1%
O=C(c1cnn(-c2ccc(Cl)cc2)c1)c1ccccc1O -14.6%
CCC(=O)N1CCC(C)(C(=O)Nc2cc(OC)c(OC)c(OC)c2)C1 (stereo not given) 13.9%
